# Laboratory results: PubChem BioAssay (Tox21)
# Inconclusive results are not listed. Calls of active or inactive are those of the source. Calls come from the whole dose curve; as a rule, active = well fitted cell-killing curve with a large enough effect in the repeat runs; inconclusive = weak or mixed curves, or effect the other way; inactive = no such curve, though single readings can be large or run the other way.
# Assay: qHTS assay for small molecule activators of the heat shock response signaling pathway - cell viability counter screen (AID 743209); note: nearly all actives have a fitted effect of over 50% in size
# Conditions: HSE-bla HeLa viability, CellTiter-Glo luminescence, 5 h; series mostly up to 62.6 µM
# Source text: U.S. Tox21 Program National Center for Advancing Translational Sciences [NCATS] NIH Chemical Genomics Center [NCGC] U.S. Environmental Protection Agency [EPA] National Institutes of Environmental Health Sciences [NIEHS] National Toxicology Program [NTP] U.S. Food and Drug Administration [FDA] Tox21 Assay Overview: Various chemicals, environmental and physiological stress conditions may lead to the activation of heat shock response/ unfolded protein response (HSR/UPR). There are three heat shock transcription factors (HSFs) (HSF-1, -2, and -4) mediating transcriptional regulation of the human HSR. To identify the compounds that activate HSR signaling, HSE-bla HeLa cell line (Invitrogen, Carlsbad, CA, USA) containing a beta-lactamase reporter gene under the control of the heat shock response elements was used to screen Tox21 10K compound library. The cytotoxicity of the Tox21 compound library against the HSE-bla HeLa cell line was tested in parallel by measuring the cell viability using CellTiter-Glo assay (Promega, Madison, WI) in the same wells.
# Tox21 Assay Protocol Summary: The CellSensor HSE-bla HeLa cells (Invitrogen, Carlsbad, CA, USA) were dispensed at 1500 cells/6uL/well into 1536-well black wall/clear bottom plates using a Multidrop combi (Thermo Fisher Scientific, Waltham, MA) dispenser. After the assay plates were incubated at 37 C and 5% CO2 overnight, 23 nL of compounds dissolved in DMSO, positive controls or DMSO only was transferred to the assay plate by a Pintool station (Kalypsys, San Diego, CA). The plates were incubated at 37 C for 5 h. After 1 uL of LiveBLAzerTM B/G FRET substrate was added using a Flying Reagent Dispenser (FRD, Beckman Coulter, Indianapolis, IN, USA), the plates were incubated at room temperature for 2.5 h, and fluorescence intensity was measured by an Envision plate reader (PerkinElmer, Shelton, CT). For cell viability readout that measures cytotoxicity, 3 ul/well of CellTiter-Glo reagent was added into the assay plates using a FRD. After 30 min incubation at room temperature, the luminescence intensity in the plates was measured using a ViewLux (PerkinElmer) plate reader.
row,SMILES,outcome
1,O=C1OC(=O)c2cc([N+](=O)[O-])ccc21,inactive
2,Cc1cc(C)c(NC(=O)CN(CC(=O)O)CC(=O)O)c(C)c1Br,inactive
3,N#CC1(O)CCCCC1,inactive
4,CCCCNc1ccccc1,inactive
5,CCCCC=O,inactive
6,CC12CCC(CC1=O)C2(C)C (stereo not given),inactive
7,CC(C)(C)OC(=O)N1C[C@@H](F)C[C@H]1C(=O)O,inactive
8,O=c1[nH]c(=O)n([C@H]2O[C@H](CO)[C@@H](O)[C@@H]2O)cc1/C=C\Br,inactive
9,CCCCCCCCCCCCCCCCCCOCC(O)CO (stereo not given),inactive
10,CCCCCCCCCCCCI,inactive
11,CCOC(=O)Cn1c(=O)sc2cccc(Cl)c21,inactive
12,O=C(O)Cc1cc(I)c(Oc2cc(I)c(O)c(I)c2)c(I)c1,inactive
13,CC1(C)SC(C)(C)SC(C)(C)S1,inactive
14,COc1cc(O)cc(O)c1,inactive
15,COc1cc(CCC(C)=O)ccc1O,inactive
16,CN(C)CCOC(c1ccc(Cl)cc1)c1ccccn1 (stereo not given),inactive
17,CCCCc1ccc2cccc(S(=O)(=O)O)c2c1,inactive
18,C=C(C)C1CC=C(C)C(O)C1 (stereo not given),inactive
19,C#CC(C)(O)CC(C)C (stereo not given),inactive
20,Nc1cc(N)cc(C(=O)O)c1,inactive

row,SMILES,outcome
1,CCN(CC)S(=O)(=O)c1ccc(C(=O)O)cc1,inactive
2,O=C(CCOCCOCCOCCOCCC(=O)Nc1c(I)cc(I)c(C(=O)O)c1I)Nc1c(I)cc(I)c(C(=O)O)c1I,inactive
3,CN(C)CCn1nnnc1SCC1=C(C(=O)O)N2C(=O)[C@@H](NC(=O)Cc3csc(N)n3)[C@H]2SC1,inactive
4,COC(=O)[C@H]1[C@H]2C[C@@H]3c4[nH]c5cc(OC)ccc5c4CCN3C[C@H]2C[C@@H](OC(=O)COc2ccc(OC)cc2)[C@@H]1OC,inactive
5,C(=C(c1ccccc1)c1ccccc1)c1ccccc1,inactive
6,CC(=O)NC(Cc1ccccc1)C(=O)O (stereo not given),inactive
7,COc1ccc(NC(C)=O)cc1,inactive
8,O=C(O)c1ccc[n+]([O-])c1,inactive
9,O=C(O)c1cccc(C(=O)O)n1,inactive
10,CCN(CC)C(=O)c1ccc(O)c(OC)c1,inactive
11,NS(=O)(=O)c1cc(C2(O)NC(=O)c3ccccc32)ccc1Cl (stereo not given),inactive
12,O=C(O)/C=C/c1ccc(/C=C/C(=O)O)cc1,inactive
13,CC(C)(C)C(=O)/C=C/c1ccc(Cl)cc1,inactive
14,CCCOc1ccccc1-c1nc2n[nH]nc2c(=O)[nH]1,inactive
15,CC(C)=CCC/C(C)=C/C(=O)O,inactive
16,NC(N)=NS(=O)(=O)c1ccc(N)cc1,inactive
17,Cc1ccccc1C(=O)O,inactive
18,O=C(O)C(O)[C@H](O)[C@@H](O)[C@H](O)[C@H](O)CO (stereo not given in full),inactive
19,Nc1[nH]c(=O)ncc1F,inactive
20,C=C(C)C(=O)NCCC[N+](C)(C)C,inactive
